Active and inactive are the calls of the source. Calls follow the shape of the full dose curve.
biological target: Estrogen receptor (Homo sapiens) (UniProt P03372); experiment: qHTS assay to identify small molecule agonists of the estrogen receptor alpha (ER-alpha) signaling pathway in the presence of an antagonist (AID 1259383); details: VM7Luc4E2 cells, ERE-luciferase, +ICI-182,780, 22 h; series mostly up to 92.4 µM; also: top concentration of the series differs between compounds; nearly all actives have a fitted effect of over 15% in size
Description: National Center for Advancing Translational Sciences [NCATS] NIH Chemical Genomics Center [NCGC] U.S. Environmental Protection Agency [EPA] National Institutes of Environmental Health Sciences [NIEHS] National Toxicology Program [NTP] Assay overview: Estrogen receptor (ER), a member of nuclear hormone receptor plays an important role in development, metabolic homeostasis and reproduction. Two subtypes of ER, ER-alpha and ER-beta, have similar expression patterns with some uniqueness in both types. Endocrine disrupting chemicals (EDCs) and their interactions with steroid hormone receptors like ER causes disruption of normal endocrine function. Therefore, it is important to understand the effect of environmental chemicals in ER signaling pathway. For identifying ER agonists, VM7Luc4E2 cell line has been used in the current assay. VM7Luc4E2 cell line (provided by Denison MS, University of California) endogenously expresses full-length ER-alpha and is stably transfected with a plasmid containing four estrogen responsive elements (ERE) upstream of a luciferase reporter gene. This current screening for measuring luciferase reporter gene activity using VM7Luc4E2 cells against Tox21 10K library collection is a confirmation study on agonist mode screening in presence of ER-antagonist (ICI-182,780) at 10.0nM final concentration.
Assay Protocol Summary: VM7Luc4E2 cells were cultured in phenol red free assay medium containing 10% charcoal stripped FBS for 5 days prior to the assay. The cells were dispensed at 4,000 cells in 4uL of assay medium per well into white wall/solid-bottom 1536-well plates (Corning Life Sciences, Corning, NY) using a Multidrop Combi (Thermo Fisher Scientific Inc., Waltham, MA) dispenser. After the assay plates were incubated at 37C and 5% CO2 for 24hr, 1uL of 10.0nM (final concentration) ICI-182,780 or assay buffer was added using two separate tips of Flying Reagent Dispenser (FRD, Aurora Discovery, San Diego, CA). Then 23nL of compounds dissolved in DMSO at 15 concentrations and positive controls or DMSO only was transferred to the assay plates by a Pintool station (Wako, San Diego, CA). The assay plates were incubated at 37C and 5% CO2 for 22hr. For luciferase read, 4uL/well ONE-Glo reagent (Promega Corporation, Madison, WI) was added to each well using FRD and after 30min incubation at room temperature, luminescence signal was measured on ViewLux plate reader (PerkinElmer, Shelton, CT).

Sequence of Estrogen receptor (Homo sapiens) (P03372 whole entry, looked up): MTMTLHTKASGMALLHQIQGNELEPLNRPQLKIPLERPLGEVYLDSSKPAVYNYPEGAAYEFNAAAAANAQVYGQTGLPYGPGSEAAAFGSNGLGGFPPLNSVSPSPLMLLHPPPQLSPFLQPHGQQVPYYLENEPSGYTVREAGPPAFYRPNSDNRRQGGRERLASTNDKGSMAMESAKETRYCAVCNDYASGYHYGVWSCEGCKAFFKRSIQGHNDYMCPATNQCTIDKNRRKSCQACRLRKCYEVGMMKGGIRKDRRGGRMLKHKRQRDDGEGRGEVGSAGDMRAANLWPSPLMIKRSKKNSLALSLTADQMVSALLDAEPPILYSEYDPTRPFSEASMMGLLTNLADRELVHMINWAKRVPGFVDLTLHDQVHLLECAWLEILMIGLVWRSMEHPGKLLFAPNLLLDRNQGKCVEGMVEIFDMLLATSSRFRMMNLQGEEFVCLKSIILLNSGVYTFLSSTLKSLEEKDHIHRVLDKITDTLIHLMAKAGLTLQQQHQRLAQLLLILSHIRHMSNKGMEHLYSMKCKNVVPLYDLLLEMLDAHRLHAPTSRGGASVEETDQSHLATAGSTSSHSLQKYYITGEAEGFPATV

`CC/C=C\CCOC(C)OCC` (stereo not given) was tested. Which outcome did it give?
Its outcome is “inactive”.

`CN1C(C)(C)CC(O)CC1(C)C` was tested. Which outcome did it give?
Its outcome is “inactive”.

With `C=C[Si](OC(C)=O)(OC(C)=O)OC(C)=O` as the molecule, how does the outcome read?
The outcome was “inactive”.

With `CCCOC(=O)CC` as the molecule, how does the outcome read?
Its outcome is “inactive”.

Which outcome does the source give for `C=CCOCC(O)CO` (stereo not given) here?
The outcome was “inactive”.

With `O=S(=O)(O)c1cc(O)c(O)c(S(=O)(=O)O)c1` as the molecule, how does the outcome read?
Its outcome is “inactive”.

Which outcome does the source give for `C[N+]1(C)[C@@H]2CC(OC(=O)[C@H](CO)c3ccccc3)C[C@H]1[C@@H]1O[C@@H]12` (stereo not given in full) here?
The outcome was “inactive”.

For `Nc1ccn([C@@H]2O[C@H](CO)[C@@H](O)C2(F)F)c(=O)n1`, which outcome is on record?
The outcome was “inactive”.

How did the outcome turn out when `CC(=O)c1ccccc1[N+](=O)[O-]` was run?
Its outcome is “inactive”.

`CC(C)(C)C(=O)Oc1ccc(S(=O)(=O)Nc2ccccc2C(=O)NCC(=O)O)cc1` was tested. Which outcome did it give?
The outcome was “inactive”.

For `c1coc(CNc2ncnc3nc[nH]c23)c1`, which outcome is on record?
The outcome was “inactive”.

How did the outcome turn out when `CCCCN(CCC(=O)OCC)C(C)=O` was run?
Its outcome is “inactive”.

`Cc1onc(-c2c(Cl)cccc2Cl)c1C(=O)Cl` was tested. Which outcome did it give?
Its outcome is “inactive”.

Which outcome does the source give for `OCCCCCO` here?
Its outcome is “inactive”.

Which outcome does the source give for `C=CCCC(=O)O` here?
Its outcome is “inactive”.

`COCCOCC(OC)OC` was tested. Which outcome did it give?
The outcome was “inactive”.

`CCCCOCCOC(=O)COc1cc(Cl)c(Cl)cc1Cl` was tested. Which outcome did it give?
Its outcome is “inactive”.

With `CCN(CC#N)c1cccc(C)c1` as the molecule, how does the outcome read?
The outcome was “inactive”.

Which outcome does the source give for `O=C(CO)[C@@H](O)[C@H](O)[C@@H](O)CO` here?
The outcome was “inactive”.

How did the outcome turn out when `CCOC(=O)COc1cc(-n2ncc(C(F)(F)F)c(C)c2=O)c(F)cc1Cl` was run?
The outcome was “inactive”.

Which outcome does the source give for `Cc1ncc(COP(=O)(O)O)c(C=O)c1O` here?
Its outcome is “inactive”.

For `CCCC(=O)O[C@]1(C(=O)CC)CC[C@H]2[C@@H]3CCC4=CC(=O)CC[C@]4(C)[C@H]3[C@@H](O)C[C@@]21C`, which outcome is on record?
The outcome was “inactive”.

Which outcome does the source give for `CC(N)C12CC3CC(CC(C3)C1)C2` (stereo not given) here?
The outcome was “inactive”.

Which outcome does the source give for `CCCC(C)C(=O)OCC` (stereo not given) here?
The outcome was “inactive”.

Which outcome does the source give for `CCOc1ccc2nc(S(N)(=O)=O)sc2c1` here?
Its outcome is “inactive”.

With `CN(C)CCCN(C)CCCN(C)C` as the molecule, how does the outcome read?
The outcome was “inactive”.

`CC(C)=CCC/C(C)=C/C#N` was tested. Which outcome did it give?
The outcome was “inactive”.

For `N[C@H](C(=O)O)[C@@H](O)c1ccc(O)c(O)c1`, which outcome is on record?
Its outcome is “inactive”.

With `C=CCCCCCCCCC(=O)OCC` as the molecule, how does the outcome read?
Its outcome is “inactive”.

For `CC(C)(CCC(=O)O)C(=O)O`, which outcome is on record?
The outcome was “inactive”.

For `O=C(CO)[C@@H](O)[C@H](O)[C@H](O)CO`, which outcome is on record?
Its outcome is “inactive”.

`O=C(O)CCCC[P+](c1ccccc1)(c1ccccc1)c1ccccc1` was tested. Which outcome did it give?
The outcome was “inactive”.

How did the outcome turn out when `Nc1ccn([C@@H]2O[C@H](CO)[C@@H](O)C2O)c(=O)n1` (stereo not given in full) was run?
The outcome was “inactive”.

For `CCOC(=O)c1cnc2c(cnn2CC)c1NN=C(C)C`, which outcome is on record?
Its outcome is “inactive”.

With `CCOC(=O)CCC(=O)OCC` as the molecule, how does the outcome read?
The outcome was “inactive”.

With `O=[N+]([O-])c1ccc(/C=N\O)o1` as the molecule, how does the outcome read?
Its outcome is “inactive”.

With `O=C(O)Cc1csc(-c2ccc(Cl)cc2)n1` as the molecule, how does the outcome read?
Its outcome is “inactive”.

How did the outcome turn out when `Cc1ncc([C@@H](CCCCCCc2ccc3c(n2)NCCC3)CC(=O)O)cn1` was run?
The outcome was “inactive”.

For `CN(C)C(=O)Oc1ccc[n+](C)c1`, which outcome is on record?
The outcome was “inactive”.

With `Cc1nc(C2CCCCC2)c(-c2ccc(S(N)(=O)=O)c(F)c2)o1` as the molecule, how does the outcome read?
Its outcome is “inactive”.

Reference: PubChem BioAssay (Tox21)
